The nature of the experiment: supercomplex reporter luminescence per Hoechst cell count – Hoechst nuclei count (AID 1645838).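 For all read-outs here: control cybrid cells.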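 For z-score: higher means more mitochondrial supercomplex formation.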 To be noted: Cells, luminescence/Hoechst cell count ratio; for z-score: stronger effect = higher value; for cell count: measured here: cell number, Hoechst nuclei count.
Setting [1] is: library stock concentration (final well concentration not given) 80 uM.
Setting [2] is: library stock concentration (final well concentration not given) 400 uM.
The mark [3] stands for this setting: library stock concentration (final well concentration not given) 2 mM.
The mark [4] stands for this setting: library stock concentration (final well concentration not given) 10 mM.
The mark [5] stands for this setting: library stock concentration (final well concentration not given) 46 uM.
Setting [6] is: library stock concentration (final well concentration not given) 278 uM.
Where [7] appears, read: library stock concentration (final well concentration not given) 1.67 mM.

Structures are written as SMILES. The whole screen tested about 2,000 compounds, of which about 100 (5%) were called active. Cut-off read from the data, not from the text of the source: active = z-score above about 2; inactive = the rest. The list comes from a sample in which actives are over-represented; it also holds similar structures and randomly drawn compounds.

In the case of `CC(O)C(O)C1CNc2nc(N)[nH]c(=O)c2N1` (stereo not given), where the note is “library stock 10 mM”, the outcome was “inactive; censored for cell count”. In addition, the z-score was -0.395 (inactive) under setting [1], -0.667 (inactive) under setting [2] and -0.491 (inactive) under setting [3]. Also, the cell count by setting is: under setting [1], 5380; under setting [2], 5520; under setting [3], 4750.

For the compound `C#C[C@]1(O)CC[C@@H]2[C@@H]3CCc4cc(O)ccc4[C@@H]3CC[C@@]21C`, the z-score by setting is: under setting [1], -0.386 (inactive); under setting [2], -0.396 (inactive); under setting [3], -0.217 (inactive); under setting [4], -0.397 (inactive). Moreover, the cell count is 5910 under setting [1], 5660 under setting [2], 5810 under setting [3] and 5370 under setting [4].

Consider `C[C@H](CCCO)[C@H]1CC[C@H]2[C@@H]3[C@H](O)C[C@H]4C[C@H](O)CC[C@]4(C)[C@H]3C[C@H](O)[C@]12C`, for which the z-score was -0.0135 (inactive) and the cell count amounted to 5570.

As for `O=C(O)c1cccc(S(=O)(=O)N2CCc3ccccc3C2)c1`, the z-score under setting [1] is -0.371 (inactive), the z-score under setting [2] was 0.24 (inactive), the z-score under setting [3] was -0.13 (inactive) and the z-score under setting [4] was 0.0481 (inactive). Moreover, the cell count by setting is: under setting [1], 5540; under setting [2], 4830; under setting [3], 5230; under setting [4], 4980.

As for `O=C(Nc1cccc(Br)c1)c1cccc(S(=O)(=O)N2CCCCCC2)c1`, the z-score was -0.0641 (inactive) under setting [5], 0.273 (inactive) under setting [6], 0.0446 (inactive) under setting [7] and -0.0353 (inactive) under setting [4]. Moreover, the cell count runs as follows: under setting [5], 6460; under setting [6], 6210; under setting [7], 6270; under setting [4], 5890.

For the compound `CC(=NNC(=O)c1cccc(S(=O)(=O)N2CCOCC2)c1)c1cc(Cl)ccc1O`, the outcome (library stock 278 µM) was “inactive; censored for cell count”. In addition, the z-score is -0.349 (inactive) under setting [5], 3.11 (active) under setting [7] and 3.02 (active) under setting [4]. In addition, the cell count reads like this: under setting [5], 7290; under setting [7], 2520; under setting [4], 1770.

Turning to `O=C(O)CCCCCC[C@@H]1[C@@H](CC[C@@H](O)CCc2cccc(C(F)(F)F)c2)[C@H](O)C[C@@H]1O`, the z-score is -0.0245 (inactive) and the cell count amounted to 4710.

Consider `COc1ccc(-c2nc3cc(F)ccc3s2)cc1OC`, for which the z-score is -0.706 (inactive) and the cell count worked out at 5090.

In the case of `O=C(O)/C=C/c1ccc(O)c(O)c1`, the z-score is -0.483 (inactive) and the cell count amounted to 5860.

With `O=C(/C=C/c1cccc(C(=O)NO)c1)NO`, the z-score is 3.39 (active) and the cell count was found to be 4470.

Consider `COc1ccc(/C=C/C(=O)Nc2c(O)cccc2C(=O)O)cc1OC`, for which the z-score is -0.476 (inactive) and the cell count worked out at 5390.

`CCCCCCCCCC(=O)N[C@@H](CN1CCOCC1)[C@@H](O)c1ccccc1`: the z-score is 0.0636 (inactive) and the cell count was determined as 5620.

Turning to `COC1C[C@@H]2CCC(C)[C@@](O)(O2)C(=O)C(=O)N2CCCC[C@@H]2C(=O)O[C@@H](C(C)CC2CCC(n3cnnn3)C(OC)C2)CC(=O)C(C)C=C(C)C(O)C(OC)C(=O)C(C)CC(C)C=CC=CC=C1C` (stereo not given in full), the z-score runs as follows: under setting [1], 0.366 (inactive); under setting [2], 0.334 (inactive); under setting [3], 0.739 (inactive); under setting [4], 1.14 (inactive). Further, the cell count is, setting by setting: under setting [1], 4410; under setting [2], 4360; under setting [3], 4240; under setting [4], 3590.

Consider `CO[C@H]1C[C@@H]2CC[C@@H](C)[C@@](O)(O2)C(=O)C(=O)N2CCCC[C@H]2C(=O)O[C@H]([C@@H](C)C[C@@H]2CC[C@@H](O)[C@H](OC)C2)CC(=O)[C@H](C)/C=C(\C)[C@@H](O)[C@@H](OC)C(=O)[C@H](C)C[C@H](C)/C=C/C=C/C=C/1C`, for which the z-score was 2.24 (active) and the cell count was found to be 4010.

For the compound `COC1CC2CCC(C)C(O)(O2)C(=O)C(=O)N2CCCCC2C(=O)OC(C(C)CC2CCC(O)C(OC)C2)CC(=O)C(C)C=C(C)C(O)C(OC)C(=O)C(C)CC(C)C=CC=CC=C1C` (stereo not given), the z-score was 0.756 (inactive) under setting [1], 0.731 (inactive) under setting [2], 1.2 (inactive) under setting [3] and 1.21 (inactive) under setting [4]. Moreover, the cell count was determined as 2980 under setting [1], 3130 under setting [2], 2660 under setting [3] and 2720 under setting [4].

For the origin of these results see PubChem BioAssay AID1645838 (ICCB-Longwood Screening Facility, Harvard Medical School, 2021).
